Measured values reported in PubChem BioAssay AID1159580 (chemical genetic matrix, 2015).
In all, about 5,500 compounds went through this assay and about 2,000 (36%) were called active. Roughly 18% stayed inconclusive and do not appear here. Rule as the data show it: active = normalized growth mostly below about 0.91 (no sharp cut-off); inconclusive = no clear call, values can overlap the other calls; inactive = mostly above about 0.92. The list shows a part of the results.

Experiment: chemical genetic growth profiling, strain panel (AID 1159580);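 also: tested at 20 µM; growth read once vehicle control cultures reached saturation at 30 °C; 1 = growth at the plate median or of vehicle wells; lower values mean less growth of the strain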
Details: growth OD

Measured: normalized growth

Cc1onc(-c2ccccc2)c1-c1ccc(S(N)(=O)=O)cc1
inactive: S. cerevisiae deletion strains, locus YJR043C, strain POL32, stronger effect = lower value 0.993 | S. cerevisiae deletion strains, locus YJR075W, strain HOC1, stronger effect = lower value 1 | S. cerevisiae deletion strains, locus YKL009W, strain mrt4, stronger effect = lower value 0.993 | S. cerevisiae deletion strains, locus YKL068W, stronger effect = lower value 1 | S. cerevisiae deletion strains, locus YKL085W, strain MDH1 (second series), stronger effect = lower value 0.996 | S. cerevisiae deletion strains, locus YKL085W, strain MDH1, stronger effect = lower value 0.996 | S. cerevisiae deletion strains, locus YKL160W, strain elf1, stronger effect = lower value 1 | S. cerevisiae deletion strains, locus YKL190W, strain CNB1, stronger effect = lower value 1.01 | S. cerevisiae deletion strains, locus YKR001C, strain vps1, stronger effect = lower value 0.991 | S. cerevisiae deletion strains, locus YKR026C, strain gcn3, stronger effect = lower value 0.987 | S. cerevisiae deletion strains, locus YKR091W, strain srl3, stronger effect = lower value 0.999 | S. cerevisiae deletion strains, locus YLL001W, strain dnm1, stronger effect = lower value 0.994 | S. cerevisiae deletion strains, locus YLL026W, stronger effect = lower value 0.999 | S. cerevisiae deletion strains, locus YLL041C, strain sdh2, stronger effect = lower value 1 | S. cerevisiae deletion strains, locus YLR027C, strain aat2, stronger effect = lower value 1.01 | S. cerevisiae deletion strains, locus YLR039C, strain RIC1, stronger effect = lower value 1 | S. cerevisiae deletion strains, locus YLR058C, strain SHM2, stronger effect = lower value 1.01 | S. cerevisiae deletion strains, locus YLR102C, strain apc9, stronger effect = lower value 0.998 | S. cerevisiae deletion strains, locus YLR221C, strain rsa3, stronger effect = lower value 0.995 | S. cerevisiae deletion strains, locus YLR258W, strain gsy2, stronger effect = lower value 1.01 | S. cerevisiae deletion strains, locus YLR262C, strain YPT6 (second series), stronger effect = lower value 1.01 | S. cerevisiae deletion strains, locus YLR262C, strain YPT6, stronger effect = lower value 0.986 | S. cerevisiae deletion strains, locus YLR268W, strain sec22, stronger effect = lower value 0.99 | S. cerevisiae deletion strains, locus YLR320W, strain mms22, stronger effect = lower value 1 | S. cerevisiae deletion strains, locus YLR330W, strain CHS5, stronger effect = lower value 1.01 | S. cerevisiae deletion strains, locus YLR342W, strain FKS1 (second series), stronger effect = lower value 1 | S. cerevisiae deletion strains, locus YLR342W, strain FKS1, stronger effect = lower value 1 | S. cerevisiae deletion strains, locus YLR357W, strain rsc2, stronger effect = lower value 1.03 | S. cerevisiae deletion strains, locus YLR370C, strain arc18, stronger effect = lower value 0.999 | S. cerevisiae deletion strains, locus YLR371W, strain rom2, stronger effect = lower value 0.998 | S. cerevisiae deletion strains, locus YLR384C, strain iki3, stronger effect = lower value 1.01 | S. cerevisiae deletion strains, locus YLR418C, strain cdc73, stronger effect = lower value 0.963 | S. cerevisiae deletion strains, locus YML016C, strain PPZ1, stronger effect = lower value 1 | S. cerevisiae deletion strains, locus YML032C, strain rad52, stronger effect = lower value 0.996 | S. cerevisiae deletion strains, locus YML120C, strain ndi1, stronger effect = lower value 0.992 | S. cerevisiae deletion strains, locus YML124C, strain tub3, stronger effect = lower value 0.996 | S. cerevisiae deletion strains, locus YMR058W, strain fet3, stronger effect = lower value 1 | S. cerevisiae deletion strains, locus YMR078C, strain ctf18, stronger effect = lower value 1 | S. cerevisiae deletion strains, locus YMR125W, strain sto1, stronger effect = lower value 0.988 | S. cerevisiae deletion strains, locus YMR129W, stronger effect = lower value 0.967 | S. cerevisiae deletion strains, locus YMR205C, strain PFK2, stronger effect = lower value 1 | S. cerevisiae deletion strains, locus YMR223W, strain ubp8, stronger effect = lower value 0.997 | S. cerevisiae deletion strains, locus YMR231W, strain pep5, stronger effect = lower value 1 | S. cerevisiae deletion strains, locus YMR263W, strain SAP30, stronger effect = lower value 1 | S. cerevisiae deletion strains, locus YMR307W, strain GAS1, stronger effect = lower value 0.977 | S. cerevisiae deletion strains, locus YNL067W, strain RPL9B, stronger effect = lower value 1 | S. cerevisiae deletion strains, locus YNL071W, strain lat1, stronger effect = lower value 1.01 | S. cerevisiae deletion strains, locus YNL128W, strain TEP1, stronger effect = lower value 1.01 | S. cerevisiae deletion strains, locus YNL153C, strain GIM3, stronger effect = lower value 1 | S. cerevisiae deletion strains, locus YNL209W, strain ssb2, stronger effect = lower value 0.994 | S. cerevisiae deletion strains, locus YNL233W, strain BNI4, stronger effect = lower value 1.01 | S. cerevisiae deletion strains, locus YNL248C, strain rpa49, stronger effect = lower value 1 | S. cerevisiae deletion strains, locus YNL250W, strain rad50, stronger effect = lower value 0.991 | S. cerevisiae deletion strains, locus YNL271C, strain bni1, stronger effect = lower value 1.01 | S. cerevisiae deletion strains, locus YNL298W, strain CLA4, stronger effect = lower value 0.989 | S. cerevisiae deletion strains, locus YNL307C, strain MCK1, stronger effect = lower value 0.998 | S. cerevisiae deletion strains, locus YNL322C, strain KRE1 (second series), stronger effect = lower value 1.02 | S. cerevisiae deletion strains, locus YNL322C, strain KRE1, stronger effect = lower value 1.01 | S. cerevisiae deletion strains, locus YNR049C, strain mso1, stronger effect = lower value 1 | S. cerevisiae deletion strains, locus YNR052C, strain pop2, stronger effect = lower value 1 | S. cerevisiae deletion strains, locus YOL006C, strain TOP1, stronger effect = lower value 0.992 | S. cerevisiae deletion strains, locus YOL012C, strain htz1 0.783 | S. cerevisiae deletion strains, locus YOL147C, strain pex11, stronger effect = lower value 0.997 | S. cerevisiae deletion strains, locus YOR001W, strain rrp6, stronger effect = lower value 1 | S. cerevisiae deletion strains, locus YOR061W, strain CKA2, stronger effect = lower value 0.998 | S. cerevisiae deletion strains, locus YOR069W, strain VPS5, stronger effect = lower value 1 | S. cerevisiae deletion strains, locus YOR070C, strain gyp1, stronger effect = lower value 0.993 | S. cerevisiae deletion strains, locus YOR080W, strain dia2, stronger effect = lower value 0.998 | S. cerevisiae deletion strains, locus YOR083W, strain WHI5, stronger effect = lower value 0.997 | S. cerevisiae deletion strains, locus YOR106W, strain vam3, stronger effect = lower value 1.01 | S. cerevisiae deletion strains, locus YOR136W, strain idh2, stronger effect = lower value 0.992 | S. cerevisiae deletion strains, locus YOR144C, strain elg1, stronger effect = lower value 1 | S. cerevisiae deletion strains, locus YOR184W, strain ser1, stronger effect = lower value 0.992 | S. cerevisiae deletion strains, locus YOR265W, strain rbl2, stronger effect = lower value 1 | S. cerevisiae deletion strains, locus YOR270C, strain vph1, stronger effect = lower value 1.01 | S. cerevisiae deletion strains, locus YOR290C, strain snf2, stronger effect = lower value 1.01 | S. cerevisiae deletion strains, locus YOR316C, strain cot1, stronger effect = lower value 0.991 | S. cerevisiae deletion strains, locus YPL051W, strain arl3, stronger effect = lower value 1.01 | S. cerevisiae deletion strains, locus YPL055C, strain LGE1, stronger effect = lower value 1.01 | S. cerevisiae deletion strains, locus YPL078C, strain atp4, stronger effect = lower value 0.996 | S. cerevisiae deletion strains, locus YPL106C, strain sse1, stronger effect = lower value 0.984 | S. cerevisiae deletion strains, locus YPL240C, strain hsp82, stronger effect = lower value 0.991 | S. cerevisiae deletion strains, locus YPL241C, strain CIN2, stronger effect = lower value 1 | S. cerevisiae deletion strains, locus YPR119W, strain clb2, stronger effect = lower value 1 | S. cerevisiae deletion strains, locus YPR141C, strain kar3, stronger effect = lower value 0.996 | S. cerevisiae deletion strains, locus YPR163C, strain tif3, stronger effect = lower value 0.991 | S. cerevisiae deletion strains, locus YPR167C, strain met16, stronger effect = lower value 0.995 | S. cerevisiae deletion strains, strain wtn01, stronger effect = lower value 0.985 | S. cerevisiae strains, strain wild type, stronger effect = lower value 0.999
